Source: PubChem BioAssay (NCI)
About 83,000 compounds went through this panel and 20% of them were active in at least one assay; those are over-represented in the sample as a whole.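 Method: cells in 96-well plates; compound added at one concentration; 48 h incubation; percent growth measured; values under 10 scored active.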 Activity calls are given as the source filed them.

tested on: 786-0 renal; assay: NCI-60 one-dose screen, 48 h (100 = growth as untreated, 0 = no growth, -100 = all killed); settings: 10 µM unless noted

SMILES	growth
CCC(CC)N1C(=O)/C(=c2\sc3n(c2=O)NC2C(N=3)N(CC)C(=O)N2CC)c2ccccc21 (stereo not given)	72.7% (inactive)
CN1CCN(c2ccc(/C=N/Nc3nc4ccccc4c(=O)n3-c3ccccc3)cc2)CC1	91.6% (inactive)
CC1=NC2=NC(=O)/C(=C3/N=C(C)C=C(c4ccccc4)N3N)NN2C(c2ccccc2)=C1	108% (inactive)
Nc1ncc(-c2ccc3ncnc(N4CCc5cc(F)c(F)cc54)c3c2)cn1	14.2% (inactive)
COc1ccc(Oc2ccc(/C=N/NC(=O)CSc3nc4ccccc4c(=O)n3-c3ccc(Cl)cc3)cc2)cc1	25.2% (inactive)
COc1ccc2c(c1)Oc1nc(N)c(C#N)c(N)c1C2Sc1ccc(C)cc1 (stereo not given)	-80.7% (active)
CC(=O)C1=C(C)NC(NN)=NC1c1cccc(Cl)c1 (stereo not given)	104% (inactive)
O=C(NNc1nc2cc(F)ccc2n2c(CO)ccc12)c1cnccn1	17.4% (inactive)
NC(N)=Nc1ccc(Oc2cccc(NC(N)=Nc3ccc(Br)cc3)c2)cn1	68.7% (inactive)
CCOC(=O)C1=NNC(c2ccc(Cl)cc2)C1C(=O)N1C(=S)NC(=O)C1CC(C)C (stereo not given)	108% (inactive)
CC/C(=C/c1c(O)cccc1OC)c1ccc2c(OC)cccc2[o+]1	101% (inactive)
Cn1ccnc1C(=O)/C=C/c1ccc(CNC(=O)c2ccc(Cl)cc2)cc1	12.4% (inactive)
COc1c(N2CC3CCCNC3C2)c(F)cc2c(=O)c(C(=O)N/N=C/c3ccc(F)cc3)cn(C3CC3)c12 (stereo not given)	69.2% (inactive)
CN(C)CCNC(=O)c1ccc(-c2nc3ccc4[nH]ncc4c3c3c2CCC3)cc1	12% (inactive)
C=C(C=O)[C@@H]1CC[C@]2(COC(C)=O)CC[C@]3(C)C(CC[C@@H]4[C@@]5(C)CC[C@H](OC(C)=O)C(C)(C)[C@@H]5CC[C@]43C)[C@@H]12 (stereo not given in full)	2.99% (active)
COc1c(N2CC3CCCNC3C2)c(F)cc2c(=O)c(C(=O)N/N=C/c3c[nH]c4ccccc34)cn(C3CC3)c12 (stereo not given)	95.1% (inactive)
COc1cc(C2N=C(NNc3ccccc3)NC(C)=C2C(C)=O)ccc1O (stereo not given)	102% (inactive)
CCCCCc1ccc(S(=O)(=O)Nc2cccc(-c3csc(NC(=O)CNCCN(C)C)n3)c2)cc1	61.6% (inactive)

SMILES	growth
CCCCCc1ccc(S(=O)(=O)Nc2cccc(-c3csc(NC(=O)CCCCCN4CCN(CCO)CC4)n3)c2)cc1	68.3% (inactive)
CS(=O)(=O)Nc1cc(-c2ccc3ncc(C#N)c(NCc4ccccc4O)c3c2)cnc1Cl	8.24% (active)
CC(=O)N1C(=S)NC(=O)C1CC(C)C (stereo not given)	97.6% (inactive)
COc1cc(/C=C2\C(=O)Nc3ccccc32)ccc1OCc1ccc(Cl)cc1	106% (inactive)
COc1cc2oc(-c3cccc(NC(=O)c4cc(N)ccc4Cl)c3)cc(=O)c2c(OC)c1OC	85.2% (inactive)
COc1ccc(Cn2cc3c(c2-c2cc(OC)c(OC)c(OC)c2)CCc2c(CN4CCCC4)noc2-3)cc1	47.9% (inactive)
CCCCCc1ccc(S(=O)(=O)Nc2cccc(-c3csc(NCCN4CCN(C)CC4)n3)c2)cc1	60.3% (inactive)
CCC1=Cc2cc(OC)ccc2OC12C=Cc1cc(OC)ccc1O2 (stereo not given)	37.3% (inactive)
CCCCCc1ccc(S(=O)(=O)Nc2cccc(-c3csc(NC(=O)CCCCCN4CCN(C)CC4)n3)c2)cc1	44.4% (inactive)
N#Cc1cnc2ccc(-c3cnc4[nH]ncc4c3)cc2c1N1CCc2cc(F)c(Cl)cc21	11% (inactive)
CC(C)C[C@@H]1N[C@@]2(C(=O)Nc3ccccc32)[C@@H](c2ccc(F)cc2)[C@@H]1C(=O)c1ccc(O)cc1	93.2% (inactive)
O=C(NNc1nc2cc(F)cc(F)c2n2cccc12)c1cnccn1	14.3% (inactive)
O=C(NNc1nc2cc(F)c(F)cc2n2cccc12)c1cnccn1	30.6% (inactive)
O=C(CNc1nc(-c2cccc([N+](=O)[O-])c2)cs1)Nc1cccc([N+](=O)[O-])c1	-13.6% (active)
CC(Nc1c(C#N)cnc2ccc(-c3cnc(N)nc3)cc12)c1ccccc1 (stereo not given)	12.2% (inactive)
C=CCn1c(SCC(=O)Nc2ccc(C(=O)/C=C/c3ccc(Cl)cc3)cc2)nnc1-c1c[nH]c2ccccc12	106% (inactive)
CCCCCc1ccc(S(=O)(=O)Nc2cccc(-c3csc(NC(=O)CN4CCN(C)CC4)n3)c2)cc1	63.8% (inactive)
